According to PubChem BioAssay (NCATS):
Inconclusive results are not listed. Values without a mark were called inactive. Activity calls are given as the source filed them. Calls come from the whole dose curve; as a rule, active = well fitted inhibition curve with a large enough effect; inconclusive = small, poorly fitted or top-dose-only effect; inactive = flat fitted curve, though single readings scatter.

System: astro (control astrocytes)
Test: Drug repurposing screens with cells derived from glioblastoma tumor samples (AID 1345199); note: nearly all actives have a fitted effect of over 40% in size
Settings: viability, ATP luminescence, 48 h; series mostly up to 45.9 µM; activity, negative = cell killing: at the top concentration
In short: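 Primary testing used CD133+ neurospheres from four GBM patients, seven concentrations, 48 h exposure and ATP-based viability; confirmation added three slower-growing patient lines.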
% is set by controls: 0 for no effect and ±100 for the full control effect; potency is the fitted concentration of half-maximal effect.

SMILES	activity, negative = cell killing	Potency
CCN(CC)C(=O)N[C@@H]1C=C2c3cccc4[nH]cc(c34)C[C@@H]2N(C)C1	-12.7%	
COc1ccc(C(CN(C)C)C2(O)CCCCC2)cc1 (centres undefined)	-10.3%	
COc1ccccc1N1CCNCC1	-17.2%	
CCCC1CCCCN1 (centres undefined)	-11.1%	
CCC(=O)C(CC(C)N(C)C)(c1ccccc1)c1ccccc1 (centres undefined)	-27.6% [at 91.6 µM]	
CCCN1CCC[C@@H]2Cc3nc(N)ncc3C[C@H]21	-18%	
O=[N+]([O-])c1cc([As](=O)(O)O)ccc1O	-21.4% [at 21.2 µM]	
CC1NCCOC1c1ccccc1 (centres undefined)	6.59%	
CC1OC(C)OC(C)O1 (centres undefined)		inactive
O=C1CC[C@@]2(O)[C@H]3Cc4ccc(O)c5c4[C@@]2(CCN3CC2CC2)[C@H]1O5	-7.08%	
Cc1cccc(C)c1NC1=NCCCS1	-14.7%	
CCN(C(C)=O)c1cccc(-c2ccnc3c(C#N)cnn23)c1	-20.7%	
O=C1NCN(c2ccccc2)C12CCN(CC1COc3ccccc3O1)CC2 (centres undefined)	-20.7%	
CCC(C(N)=O)N1CCCC1=O (centres undefined)	-5.28%	
C#CCOC(C(=O)OCCN(C)C)(c1ccccc1)c1ccccc1	5.33%	
Cc1ccc2c(c1)C1CN(C)CCC1N2 (centres undefined)	-3.11%	
CCCN1CCC[C@@H]2Cc3[nH]ncc3C[C@H]21	-25.3%	
CN(C)CCc1ccc(O)cc1	-3.83%	
O=C(NC(O)C(Cl)(Cl)Cl)NC(O)C(Cl)(Cl)Cl (centres undefined)	-19.1%	
Clc1ccc(CCC(Cn2ccnc2)Sc2c(Cl)cccc2Cl)cc1 (centres undefined)	-17.7% [at 21.2 µM]	
FC(F)(F)c1cccc(C2=CCN(CCc3ccc4ccccc4c3)CC2)c1	-28.5%	
C=CCN1CC[C@]23c4c5ccc(O)c4O[C@H]2C(=O)CC[C@@]3(O)[C@H]1C5		inactive
CC(C)(C)NCC(O)c1cc(Cl)c(N)c(Cl)c1 (centres undefined)	-10.8%	
N[C@@H](Cc1ccc(Oc2cc(I)c(O)c(I)c2)c(I)c1)C(=O)O	-23.2%	
C#CCN(C)[C@H](C)Cc1ccccc1	-14.2%	
N[C@@H]1C[C@H]1c1ccccc1	-5.14%	
Cn1c(CCCC(=O)O)nc2cc(N(CCCl)CCCl)ccc21	-2.37%	
CCN(CC)CCOC(=O)C(O)(c1ccccc1)c1ccccc1	-3.95%	
CO[C@]12CC[C@@]3(C[C@@H]1[C@](C)(O)C(C)(C)C)[C@@H]1Cc4ccc(O)c5c4[C@@]3(CCN1CC1CC1)[C@H]2O5		31.6 µM (active)
